Experimental data taken from the supplement of paper PMC3334620.
In all, about 33,000 sequences were measured (“E-score (-0.5 to 0.5)”: median about -8e-05, highest 2% from about 0.23 on). The sample as a whole holds a higher share of the highest values than the screen did.

Biological target: T1, Nrg2 (UniProt P38082)
T1 sequence: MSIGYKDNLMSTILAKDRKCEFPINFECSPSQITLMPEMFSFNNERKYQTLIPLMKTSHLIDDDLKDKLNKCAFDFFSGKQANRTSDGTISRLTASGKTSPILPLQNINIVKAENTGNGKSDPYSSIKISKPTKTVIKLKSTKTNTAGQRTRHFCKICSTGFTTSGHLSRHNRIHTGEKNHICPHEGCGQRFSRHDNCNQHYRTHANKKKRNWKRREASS
Assay: PBM E-score (8-mer binding enrichment) (E-score (-0.5 to 0.5)); higher = stronger / more preferred TF binding
Settings: protein concentration: 100 nM; construct: GST-full length
Outline: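 Yeast transcription factors, full-length or as DNA-binding domains, were expressed with a GST tag using PURExpress in vitro transcription/translation. At about 100-200 nM they were applied to universal all-10-mer Agilent arrays, double-stranded by primer extension on fresh or once-stripped slides. Fluorescent anti-GST detected bound protein, and masliner normalised the scans. E-scores for ungapped eight-base words, pooled with reverse complements, came from the Universal PBM Analysis Suite.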

Sequence | PBM E-score
AATGAGGG | -0.00097
CGCAACTC | 0.147
AATGCAAG | 0.0402
CTGCTTGA | -0.0823
ATAGCCGG | -0.145
AACCGCCG | -0.0452
ATCTTGCA | 0.256
ACAGCTCC | -0.0601
GCTGAAGA | -0.0685
GATATATC | 0.0168
AACGGCAC | -0.244
CTGGACCC | 0.275
ACTACTAA | -0.00741
CACGTCCA | -0.177
GAGACTAA | -0.027
CATTGAGC | -0.0461
GCAGTGGC | -0.173
AGGGTTTA | 0.235
CGGGCTAC | -0.0936
GAAGAGAA | -0.0264
CCCTGAAA | 0.305
AGCAACTC | -0.0833
ATACTGAT | 0.225
AACGGTCT | -0.127
ATGGCCTA | 0.00552

Sequence | PBM E-score
ATAAAAAG | 0.257
AACCCTTA | 0.235
AACTCGGT | -0.00163
ATACCCTC | 0.0223
AGGCCGCC | -0.0684
CATATAAG | 0.0579
GAGTAAGA | -0.0102
CGAACGCA | 0.282
ATGGGTAG | -0.13
CGCACGAG | -0.0371
ACGAACCC | -0.00702
AGCCGGAG | 0.023
CGCAACTA | 0.244
CGTGGGGA | 0.121
ATAATACC | 0.171
TTATTAAA | 0.196
CGCCATGA | -0.0296
GAACCCCA | 0.26
CAGGTCAC | -0.271
CCCAGTGC | 0.037
GATAAAAA | -0.00426
ATTGCAAT | 0.243
GCTACGCA | -0.108
ATCAAAAT | -0.0176
ACGCTAGG | -0.266

Sequence | PBM E-score
CGTCGCCC | -0.282
CCGCGCGC | 0.236
CCGCGCCC | -0.0342
ATATATAC | 0.329
GATAGAGA | -0.0171
ATACTGTG | -0.0451
CTTAGAAC | 0.0319
GATTCGAA | 0.256
ACAGCGCA | 0.00939
AAAATGAC | 0.0768
GCATTCCC | -0.0654
CTATTTCA | 0.164
GCATAATA | 0.201
GTATGAGA | 0.133
GAATACAA | 0.107
ATTTCCAC | 0.255
ATCTCGCG | 0.282
GAACTCGA | 0.0868
AGTATGAT | 0.223
CTTCGATC | -0.00647
ATACCGGA | -0.222
AACGCGCA | 0.0385
AGATTATA | 0.0559
CTACCACC | -0.166
ATCCCTGC | 0.157

Sequence | PBM E-score
AACGTCAC | -0.00893
ATGCATCA | 0.229
CACATAAG | 0.0356
ACCCGCCG | 0.201
ACCTTAGC | 0.025
GATTAGAA | 0.0967
GTAAATCA | 0.24
ATCTCTCC | 0.0215
AGATCTAC | 0.00881
CAATTCGA | -0.135
ATTAGTCG | 0.143
AGTATAAT | 0.257
GGACAATA | 0.239
ACAACCAT | 0.24
ATTCCACG | 0.0249
ATAATCCC | 0.24
ACCCTTAT | 0.28
CGCGCAGA | 0.232
CCCCTTGC | -0.0115
AATCGGCG | 0.0404
ATACCTTC | -0.0248
ACAGAGCA | 0.0833
CTTCTTGA | -0.0331
CATGGTCC | 0.0356
GGGCATAA | 0.109

Sequence | PBM E-score
CGGGTCTC | -0.0571
TCGCGAAA | 0.161
ATCGGAAA | 0.0359
CATTTCCA | 0.237
ACTAGTAG | 0.0854
GAACAATC | 0.0696
GCAACGAA | 0.187
AAGCAACG | 0.161
AGAACGAA | 0.179
GTCCCTCA | 0.0343
AATTGTGA | 0.116
GACAACTA | 0.158
CCGCCCCC | -0.406
GGATTATA | 0.24
CAAATATA | 0.03
AACGGCAA | 0.156
ATGAGTAA | 0.0697
CCAACGGA | -0.031
AGGTAGAT | -0.104
AGGGACCG | 0.231
AGACCCTA | 0.148
CTTCGTTC | -0.00176
ACAAAAAC | 0.0302
ATCATCAG | 0.0405
ACGAGTAA | 0.244

Sequence | PBM E-score
ATTACCAA | 0.0553
CAAAGCAA | 0.265
CCCTGCCC | -0.1
AGTGCACG | 0.0226
CCTATATA | 0.0688
GCAGGGTA | 0.164
TCAGTGCA | 0.0253
ACCCCGGG | -0.056
ACAACCAG | 0.101
CGGCCCCA | -0.253
AACGGATT | 0.148
CCTAAGGC | -0.191
ACTCTAAA | 0.101
ACACAGGC | 0.0691
GGAATTAA | 0.153
AACCCCGG | 0.0231
ATAAATAG | 0.0238
AAAGTTGC | 0.0327
CATTAATA | 0.155
GCTCCAAA | -0.202
AAGGTTTG | 0.0916
AGGGTCGA | 0.262
AGACCCTC | 0.0175
GATAATTA | 0.0635
GGTTTCGA | 0.191

Sequence | PBM E-score
GTCCCTTA | 0.288
AAAACGCG | 0.285
ACTAGTAT | 0.246
GACGCTAC | -0.0645
GCTCTCAA | 0.047
AACCAGGG | 0.176
ATTGAGAC | 0.0341
CAACCCTG | 0.252
CAAATGCA | -0.0764
CCTTTAGA | -0.136
AATACAAC | 0.185
ATGGAATG | -0.0148
ACCCTCCT | -0.14
CCAACCTA | -0.118
CAATGGAA | 0.131
CTGCTCGA | 0.073
TATAAAAA | 0.164
CCCCTGAC | 0.235
GCGGAATA | 0.0652
ATATGATA | 0.249
ATTGATAG | -0.0275
AATATAGT | 0.206
AGCAAAGG | 0.0268
AGGCCCCT | 0.0783
AACCCGGG | 0.255

Sequence | PBM E-score
CATGGGCA | 0.0918
GTTAGGCA | -0.146
ATAATCCA | 0.128
CATAGCTC | -0.112
TCGACAGA | -0.105
TATCCGGA | 0.112
CGAGACCG | -0.0751
AAACTGCG | -0.0689
AGATACAG | 0.136
AGTGAAGC | 0.054
TACCCTGA | 0.265
GTTGTTAA | 0.241
TAAGCAAA | 0.0437
AAGGGCCC | 0.347
ACCCTCCC | 0.255
ATTTACAA | 0.0879
CAACTTAG | 0.221
CGACGAAA | 0.0993
CCAGGGCC | 0.106
CGCGGATC | 0.037
GTATCATA | 0.251
CTGTAACC | 0.108
AAGACCCG | 0.0509
CACCGCGC | -0.0311
ACCCCTGC | 0.066

Sequence | PBM E-score
AACAAACA | 0.22
GTCGGAAA | 0.234
ATTAGTAC | 0.14
CATCCGAA | 0.168
AATACTAC | 0.0385
GACAGCCC | -0.099
AGCGGATA | -0.042
AACCTATG | -0.101
CCCCTCCC | -0.102
AACTTATT | 0.256
CGGCTTGA | -0.0482
AATATAGG | 0.229
AGTGTATG | 0.0501
AAGCGGAA | -0.0181
GCGCAGAC | 0.0533
AATGCAAC | 0.127
ATATTATG | 0.304
GGGATCAA | -0.0876
CCGACAGA | 0.141
